From PubChem BioAssay (NCI) come the findings set out here.

Compounds without any hit were thinned out: in the full panel of roughly 83,000, 20% have a hit.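 Single-dose data. Exposure time 48 hours. Values below 10 considered active.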 A number with no mark means an inactive call. The source made the active and inactive calls.

Common to all, as to assay: NCI-60 one-dose screen, 48 h (100 = growth as untreated, 0 = no growth, -100 = all killed)
What all share (details): 10 µM unless noted

The test system of experiment [1] is HCT-15 colon.
The test system of experiment [2] is HT29 colon.
In experiment [3] the test system is SNB-75 CNS.
Experiment [4] has as its system SNB-19 CNS.
For experiment [5], the system named is U251 CNS.
Experiment [6] relates to PC-3 prostate.
For experiment [7], the system named is SK-MEL-5 melanoma.
In experiment [8] the test system is UACC-62 melanoma.
The subject of experiment [9] is LOX IMVI melanoma.
In experiment [10] the test system is SK-MEL-28 melanoma.

Take `CS(=O)(=O)c1nccc(-c2c(-c3ccc(F)c(OCCc4ccc(F)cc4)c3)nc3sccn23)n1`: the growth was -0.659% (active) in experiment [1]; 7.43% (active) in experiment [2]; 67.8% in experiment [3]; 0.358% (active) in experiment [4]; 71.4% in [5]; -62.2% (active) in [6]. In addition, the growth in experiment [7] is 92.1%; in [8], 57.9%; in experiment [9] it was 51.5%; in experiment [10] it was -71.5% (active).

Take `O=C(Nc1cccc(-c2nc(-c3ccc(NC(=O)c4cccnc4)cc3Cl)no2)c1)Nc1ccc(NC(=O)C2CC2)c(C(F)(F)F)c1`: the growth is 9.01% (active) in experiment [1]; -26.8% (active) in experiment [2]; -73.7% (active) in experiment [3]; -0.276% (active) in [4]; -48% (active) in experiment [5]; -65.8% (active) in [6]. The growth was -92.9% (active) in [7], -81.9% (active) in experiment [8], -93.3% (active) in experiment [9] and -83.7% (active) in experiment [10].

As to `CNC(=O)c1cc(N2CCc3cc(NC(=O)Nc4ccc(Cl)c(Cl)c4)ccc32)ccn1`, the growth in experiment [1] was 63%; in [2], 82.1%; in [3] it was 87.9%; in experiment [4], 81.4%; in [5], 70%; in experiment [6], 65.2%. In addition, the growth is 74.5% in [7], 78.9% in experiment [8], 86.9% in experiment [9] and 86.5% in experiment [10].

`COc1ccc(C2CC(c3ccc(Nc4nc(NCCO)nc(Nc5ccc(Cl)cc5)n4)cc3)=Nc3c(N)nc(N)nc3N2)cc1` (stereo not drawn): the growth in experiment [1] was 14.1%; in experiment [2] it was 54.8%; in [3] it was 117%; in experiment [4], 76.8%; in experiment [5], 66.4%; in [6] it was 63.1%. Besides, the growth was 59.8% in experiment [7], 107% in experiment [8], 12.9% in [9] and 119% in experiment [10].

Take `CCC(=O)Nc1ccc(-c2nc(-c3cccc(O)c3)c(-c3ccnc(Br)c3)[nH]2)cc1`: the growth is 78.6% in experiment [1]; 51.7% in experiment [2]; 8.26% (active) in [3]; 58% in experiment [4]; 47.8% in experiment [5]; 60.5% in experiment [6]. Moreover, the growth in [7] was 77%; in experiment [8], 34.6%; in experiment [9], 59.3%; in experiment [10], 59.1%.

In the case of `C=CCn1c(SCC(=O)Nc2cccc(C(=O)/C=C/c3ccc(OC)c(OC)c3)c2)nc2ccccc2c1=O`, the growth is 72.4% in [1]; 95% in experiment [2]; 83.7% in experiment [3]; 77.2% in [4]; 76.6% in experiment [5]; 79.7% in experiment [6]. For the same compound, the growth in [7] was 97.6%; in experiment [8], 74.9%; in [9], 79.5%; in experiment [10], 102%.

On to `Clc1ccc(-c2nc3ccc(/C(=N\N=C\c4ccccc4)c4ccccc4)cc3[nH]2)cc1`, for which the growth in experiment [1] was 72%; in experiment [2] it was 71.7%; in experiment [3], 113%; in experiment [4] it was 93.8%; in experiment [5] it was 88.4%; in experiment [6], 62.2%. In addition, the growth in experiment [7] was 86.7%; in experiment [8] it was 88.8%; in experiment [9], 84.6%; in [10], 90.6%.

Consider `COCCOc1ccc(-c2csc(NC(=O)CN3CCN(CCO)CC3)n2)cc1NS(=O)(=O)c1cccc2c(N(C)C)cccc12`, for which the growth was 85% in experiment [1]; -68.5% (active) in experiment [2]; 88.6% in experiment [3]; 62.2% in [4]; 49.1% in [5]; 76.1% in [6]. For the same compound, the growth is 86.5% in [7], 80.5% in experiment [8], 11.8% in experiment [9] and 30.8% in [10].

On to `O=c1[nH]c(CNc2ccc(NCc3c(-c4ccccc4)no[n+]3[O-])cc2)nc2c1cnn2-c1ccccc1`, for which the growth in experiment [1] is 71.2%; in experiment [2], 92%; in [3], 76.1%; in experiment [4], 94%; in experiment [5], 85.5%; in experiment [6], 63.3%. The growth was 39% in [7], 52.5% in experiment [8], 63.6% in experiment [9] and 85.3% in [10].

On to `CCOC(=O)/C(F)=C/C1CC1CCc1cccc(C(F)(F)F)c1` (stereo not drawn), for which the growth in [1] was 101%; in experiment [2], 107%; in experiment [3], 102%; in [4] it was 97.1%; in [5], 113%; in experiment [6], 105%. For the same compound, the growth in experiment [7] is 100%; in experiment [8], 96.5%; in experiment [9], 102%; in [10], 98.8%.

In the case of `CCOC(=O)c1ccc(N/C=C/C(=O)c2ccccc2)cc1`, the growth is 86.2% in experiment [1]; 103% in experiment [2]; 97% in experiment [3]; 92.1% in experiment [4]; 99.7% in experiment [5]; 95.7% in experiment [6]. The growth in experiment [7] is 99.4%; in [8], 87.5%; in experiment [9], 96.3%; in experiment [10], 97.2%.

Regarding `N#C/C(=C\c1ccc2ccccc2c1)C(=O)Nc1sc2c(c1C#N)CCC2`, the growth in [1] was 99%; in experiment [2] it was 121%; in experiment [3], 102%; in experiment [4] it was 98.9%; in [5], 99%; in experiment [6], 98.1%. The growth was 98% in [7], 90.3% in experiment [8], 95.6% in experiment [9] and 113% in experiment [10].

For `COc1cc2c3c(n(CCCN4CCC[C@H]4C(N)=O)c(=O)c2cc1OC)-c1cc2c(cc1C3=O)OCO2`, the growth is 11.9% in experiment [1]; 6.94% (active) in [2]; 12% in experiment [3]; 21.2% in [4]; -21.6% (active) in experiment [5]; 39.7% in [6]. The growth in [7] was -46.1% (active); in experiment [8], -43.5% (active); in [9], -28.3% (active); in experiment [10], 52.1%.

On to `Clc1ccc(-c2csc(N/N=C/c3nc4ccccc4n3C3CC3)n2)cc1`, for which the growth was 90.5% in [1]; 99.8% in experiment [2]; 82.4% in experiment [3]; 98.3% in experiment [4]; 97.2% in [5]; 98.4% in experiment [6]. In addition, the growth was 97.1% in experiment [7], 98.4% in experiment [8] and 101% in experiment [10].

For `O=C1Nc2ccc(Br)cc2/C1=N\c1nnc(-c2ccc(Cl)cc2)o1`, the growth was 24.2% in [1]; 32.5% in experiment [2]; 46.8% in experiment [3]; 72% in [4]; 60.5% in [5]; 80.1% in experiment [6]. Besides, the results for the growth in experiment [7], in [8] and in experiment [10] were 77.2%, 60.1% and 70.8%, respectively.

Take `CS(=O)c1nccc(-c2c(-c3ccc(F)c(OCCc4ccc(F)cc4)c3)nc3sccn23)n1` (stereo not drawn): the growth was 11.7% in experiment [1]; 7.84% (active) in experiment [2]; 88.7% in [3]; 70.8% in experiment [4]; 92.6% in [5]; 60.5% in experiment [6]. Besides, the growth is 99.1% in [7], 86% in experiment [8], 19.9% in [9] and 64.8% in experiment [10].

Regarding `COc1ccc(-c2nc(SCCC(C)C)nc(N/N=C\c3ccc(O)cc3)c2C#N)cc1`, the growth was 28.2% in experiment [1]; 107% in experiment [2]; 77.2% in [3]; 60.1% in experiment [4]; 29.4% in experiment [5]; 72.4% in experiment [6]. Besides, the growth is 89.2% in experiment [7], 93.9% in experiment [8] and 95% in [10].

As to `Cc1cc(C(=O)Nc2ccc(SC#N)cc2)c(C)o1`, the growth in experiment [1] is 82.1%; in [2] it was 106%; in experiment [3], 104%; in [4], 90.7%; in [5], 76%; in experiment [6] it was 73.9%. Also, the growth in experiment [7] was 99.6%; in [9] it was -41.2% (active); in [10], 104%.

On to `CN1CCN(Cc2ccc(NC(=O)c3cncc(C#Cc4[nH]nc5ncncc45)c3)cc2C(F)(F)F)CC1`, for which the growth was 65.4% in experiment [1]; 25.8% in experiment [2]; 78.2% in [3]; 97.3% in [4]; 76.8% in experiment [5]; 81.3% in [6]. The growth was 71.2% in experiment [7], 39.6% in [8], 13% in experiment [9] and 37.7% in [10].

`C#C[C@]1(O)CC[C@H]2[C@@H]3CC=C4c5sc(Nc6ccc(OC)nc6)nc5CC[C@]4(C)[C@H]3CC[C@@]21C`: the growth was -66.4% (active) in experiment [1]; -4.57% (active) in experiment [2]; -8.98% (active) in [3]; 50.5% in experiment [4]; 17.8% in experiment [5]; 29.9% in [6]. For the same compound, the growth in experiment [7] is 52.1%; in [8], 70.5%; in experiment [10], 68.8%.

In the case of `O=C1c2c(c3c4cc(Br)ccc4[nH]c3c3ccc4ccccc4c23)C(=O)N1CCN1CCCCC1`, the growth in experiment [1] is -60% (active); in experiment [2] it was 10.3%; in experiment [3], 49.6%; in experiment [4], 37.7%; in [5], -10.9% (active); in [6], 65%. The growth is 68.3% in experiment [7], 59.5% in experiment [8] and 93.5% in [10].

As to `CN1CCN(c2nc(-c3csc(-c4ccncc4)n3)cc3ccccc23)CC1`, the growth was 17% in [1]; 26.5% in experiment [2]; 62.5% in experiment [3]; 77.6% in experiment [4]; 49.1% in [5]; 59.8% in [6]. Further, the growth in [7] is 70.4%; in experiment [9] it was 11.4%; in experiment [10] it was 28.8%.

Regarding `CCN(CC)CCN1C(=O)c2c(c3c4cc(Br)ccc4[nH]c3c3ccc4ccccc4c23)C1=O`, the growth in experiment [1] is -88.6% (active); in [2] it was -69.9% (active); in experiment [3], 77%; in [4] it was -92.7% (active); in experiment [5], -86.3% (active); in experiment [6] it was -80.9% (active). In addition, the figures for the growth in [7], in experiment [8] and in experiment [10] were -83.6% (active), 31.7% and -70.1% (active), respectively.

For the compound `C#C[C@]1(O)CC[C@H]2[C@@H]3CC=C4c5sc(Nc6cc(Cl)ccn6)nc5CC[C@]4(C)[C@H]3CC[C@@]21C`, the growth in [1] was 3.75% (active); in experiment [2] it was 21.4%; in experiment [3] it was -33.2% (active); in experiment [4], -1.08% (active); in experiment [5], 15.1%; in experiment [6], 7.93% (active). Besides, the growth was -58.9% (active) in [7], -17% (active) in experiment [8] and -47.3% (active) in [10].

As to `C#C[C@]1(O)CC[C@H]2[C@@H]3CC=C4c5sc(Nc6ccncc6)nc5CC[C@]4(C)[C@H]3CC[C@@]21C`, the growth in experiment [1] is -71.4% (active); in experiment [2], -4.61% (active); in [3], -49.4% (active); in experiment [4], -36.8% (active); in [5], 1.97% (active); in [6], 1.86% (active). Further, the growth was -83.9% (active) in experiment [7], -22.8% (active) in experiment [8] and -55.1% (active) in experiment [10].

Consider `COc1ccc(-c2ccc3c4c(cccc24)C(=O)N(N2C(=O)c4cccc5cccc(c45)C2=O)C3=O)cc1`, for which the growth in experiment [1] is 99.1%; in [2], 99.1%; in experiment [3], 73.4%; in experiment [4], 96.3%; in [5], 104%; in [6], 87.7%. Also, the values for the growth in experiment [7], in [8] and in experiment [10] were 99.6%, 96.8% and 106%, respectively.

`O=C1c2c(c3c4cccnc4[nH]c3c3ccc4ccccc4c23)C(=O)N1CCN1CCOCC1`: the growth in experiment [1] was 47.5%; in experiment [2], 53.3%; in experiment [3], 68%; in experiment [4], 55.6%; in experiment [5], 51.6%; in experiment [6], 62.1%. Also, the growth in experiment [7] is 43.9%; in experiment [8], 57.7%; in experiment [10], 92.9%.
